This note sets out measurements from ChEMBL document CHEMBL1157539, “Thousands of chemical starting points for antimalarial lead identification” (Nature, 2010).

Common to all, as to format: functional
The test system of test [1] is Plasmodium falciparum. The test is described as follows: GSK_TCMDC: Inhibition of Plasmodium falciparum 3D7 in whole red blood cells, using parasite LDH activity as an index of growth. Test compounds present at 2uM.
In test [2] the test system is Plasmodium falciparum. The test is described as follows: GSK_TCMDC: Inhibition of Plasmodium falciparum Dd2 in whole red blood cells, using parasite LDH activity as an index of growth. Test compounds present at 2uM.
A further test deals with HepG2. The test is described as follows: GSK_TCMDC: Percent inhibition of human HepG2 cell line. Test compounds present at 10uM.

As usually defined, the Inhibition is the share of the control response that was lost under treatment. Low values mean little suppression, high ones strong suppression. For `O=C(NC1CCN(CCC(NC(=O)c2ccccc2)c2ccc(Cl)c(Cl)c2)CC1)c1ccc(Cl)cc1` (configuration not stated), the Inhibition is 97% with Plasmodium falciparum [1], 36% in the test on Plasmodium falciparum [2] and 17% in the test on HepG2.

Consider `CCc1c[nH]c2c(N3CCCC3=O)cc(C(=O)N[C@@H](Cc3ccccc3)[C@H](O)CNC3CCCCC3)cc12.O=CO`, for which the values for the Inhibition with Plasmodium falciparum [1], in the test with Plasmodium falciparum [2] and in the test with HepG2 were 100%, 98% and 12%, respectively.

`O=C(Nc1ccc2ccccc2c1)c1ccc(CN2CCC(Cc3ccccc3)CC2)cc1`: the figures for the Inhibition in the test with Plasmodium falciparum [1], in the test on Plasmodium falciparum [2] and in the test with HepG2 were 95%, 10% and 38%, respectively.

Turning to `CN(C)CCOc1ccc(NC(=O)NC(C)(C)c2nc(-c3ccc(Cl)c(O)c3)c(-c3ccncc3)[nH]2)cc1.Cl`, the Inhibition in the test on Plasmodium falciparum [1] was 98%; in the test with Plasmodium falciparum [2], 98%; with HepG2 it was 22%.
